# Source: PubChem BioAssay
# Cruzain inh Det = blocks cruzain activity in presence of Triton detergent. P25779. purified cruzain, Z-FR-AMC fluorescence, 0.01% Triton. AID 1478. Potency, µM, inactives show max response, negative = inhibition, actives largely listed as inhibitors. 200,000 compounds, 0.43% hits;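 note: plate controls were neutral wells for no effect and buffer without enzyme for full effect; nearly all actives have a fitted effect of over 40% in size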
# Target sequence (P25779 123-467 limits assumed): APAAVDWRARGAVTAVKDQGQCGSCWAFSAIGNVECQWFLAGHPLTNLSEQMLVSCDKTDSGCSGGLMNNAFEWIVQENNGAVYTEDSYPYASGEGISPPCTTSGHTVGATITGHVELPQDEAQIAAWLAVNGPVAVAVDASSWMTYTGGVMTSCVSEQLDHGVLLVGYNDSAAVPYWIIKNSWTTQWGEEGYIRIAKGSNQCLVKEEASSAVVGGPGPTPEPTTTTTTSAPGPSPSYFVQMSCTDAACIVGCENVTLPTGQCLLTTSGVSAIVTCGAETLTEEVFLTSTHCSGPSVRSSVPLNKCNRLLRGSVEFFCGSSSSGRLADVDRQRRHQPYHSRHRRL
#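 Z-FR-AMC hydrolysis (2 uM substrate) by cruzain (1.5 nM) monitored kinetically at ex 360/em 450 nm after 15 min room-temperature compound exposure; 0.01% Triton X-100, pH 5.5, 5 mM DTT.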
# Cruzain inh noDet = inhibitors of Trypanosoma cruzi cruzain without detergent. P25779. purified cruzain, Z-FR-AMC fluorescence, no detergent. Potency, µM, inactives show max response, negative = inhibition, actives largely listed as inhibitors. 200,000 compounds, 2.3% hits;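 note: plate controls were enzyme without inhibitor for no effect and buffer without enzyme for full effect; nearly all actives have a fitted effect of over 40% in size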
#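 Purified cruzain at 1.5 nM, pre-incubated 15 min with compound at room temperature in 100 mM sodium acetate pH 5.5, 5 mM DTT, 0.00005% Triton X-100. Reaction started with 2 uM Z-FR-AMC; AMC fluorescence increase over 60 s gives rate.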
# Starred values were filed as active, the others as inactive; ? = inconclusive; ! = not active in a repeat. Only some compounds are listed: those with a hit (about 2.6% of all), similar ones and a draw of the others. Calls come from the whole dose curve; as a rule, active = well fitted curve in the direction sought with a large enough effect; inconclusive = small, poorly fitted or top-dose-only effect, or another doubt; inactive = no such curve, though single readings can be large; an effect the other way counts as inactive or inconclusive. Potency is the fitted concentration of half-maximal effect.
SMILES,Cruzain inh Det,Cruzain inh noDet
CC(/C=C/c1ccccc1)=N\Nc1nc(-c2ccccc2)cs1,0%,25µM*
CCC1CCCCN1C(=O)Cn1c(=O)oc2cc(S(=O)(=O)N3CCCCC3)ccc21 (configuration not stated),1%,4%
COc1cccc(-c2nnc3sc(-c4ccccc4)nn23)c1,-8%,?
O=C(c1ccc(Cl)cc1)[C@@H]1[C@@H]2C(=O)N(c3cccc4ccccc34)C(=O)[C@@H]2C2c3ccccc3C=NN21 (some centres not stated),0%,25µM*
COc1ccc(NC(=O)Cn2c(=O)n(CCCCCC(=O)NCc3ccc4c(c3)OCO4)c(=O)c3sccc32)cc1Cl,-4%,-9%
COc1ccc(-c2noc(-c3ccc(NC4CCCCC4)c([N+](=O)[O-])c3)n2)cc1OC,-4%,21%
Cc1ccc(Nc2nc3nonc3nc2Nc2cccc(C(F)(F)F)c2)cc1Cl,-1%,-11%
CCn1c(SCc2nc3ccccc3s2)nnc1-c1ccccc1,7%,-11%
COC(=O)c1cc2sc(C)cc2n1CC(=O)Nc1cccc(SC)c1,-4%,-4%
CCOc1ccc(C2=NC(c3cccs3)=Nc3ccc(C(C)C)cc3N2)cc1,-7%,3.2µM*
CCC1=Nc2cc(C(=O)NCc3ccccc3Cl)ccc2Sc2ccc(C)cc21,-3%,?
Cc1ccc(-c2csc(NC(=O)c3cccc(S(=O)(=O)N4CCN(C)CC4)c3)n2)cc1,-13%,-4%
CCOC(=O)C1=C(Cc2ccc(Cl)cc2)C(=O)c2ccccc2C1=O,-7%,16µM*
CNc1oc(-c2ccc(C)cc2)nc1P(=O)(c1ccccc1)c1ccccc1,11µM*,-28%
CC(C)(CO)Nc1nc(Nc2ccccc2)nc(Nc2ccccc2)n1,-14%,-2%
O=C(c1csnn1)N1CCC2(CCCN(Cc3ccccc3)C2)CC1,1%,4%
CC1=C(C(=O)Nc2ccccc2)C(c2ccccn2)n2nc(SCc3ccccc3)nc2N1 (configuration not stated),0%,12%
Cc1ccc(C)c(-c2nc3ccc(N)cc3[nH]2)c1,-1%,?
COC(=O)C1(CC(C)C)C=C2C(=C(C)C(=O)C2C)CN1 (configuration not stated),-5%,-4%
CC(=O)Nc1ccc(S(=O)(=O)Nc2nc3ccccc3nc2N2CCCC2)cc1,-7%,15%
Cc1cccc(CSc2ncc(CO)n2Cc2ccc(F)cc2)c1,-6%,6%
Cc1ccc(C)c(CN2C(=O)c3ccccc3S(=O)(=O)c3ccc(C(=O)Nc4ccccc4C(F)(F)F)cc32)c1,-5%,?
CCN(CC)c1ccc(C2Nc3cccc4cccc(c34)N2)c(O)c1,-9%,13µM*
COc1ccc(N2CCN(C(CNS(=O)(=O)c3c(C)cc(C)cc3C)c3ccco3)CC2)cc1 (configuration not stated),-6%,-2%
Cc1cccc(C(=O)Nc2sc3c(c2C(=O)N2CCCCC2)CCC(C)C3)c1 (configuration not stated),-2%,-18%
SMILES,Cruzain inh Det,Cruzain inh noDet
Cc1cc2cc(CNC(=O)Nc3cccc(Cl)c3)ccc2n1C,2%,13µM*
CCOc1ccccc1NS(=O)(=O)c1c(C(=O)OC)sc2cccc(F)c12,-5%,-3%
COC(=O)c1sc(-c2ccccc2)cc1NC(=O)Nc1ccc(Cl)cc1,-3%,?
COC(=O)c1c(NC(=O)c2ccc(C)c(S(=O)(=O)Nc3ccccc3C)c2)sc2c1CCCC2,1%,7.9µM*
CC(C)c1ccccc1NC(=O)COC(=O)Cc1ccsc1,-3%,-2%
C=CCC(C)(O)c1ccsc1 (configuration not stated),4%,4%
O=C(c1ccccc1)c1nn(-c2ccccc2)c2nnc(Cc3ccccc3)c(=O)n12,-3%,25µM*
CN1CCN(S(=O)(=O)c2cccc(C(=O)Nc3sc4c(c3-c3nc5ccccc5[nH]3)CCCC4)c2)CC1,-6%,16µM*
O=S1(=O)c2ccccc2N(Cc2ccc(Cl)cc2F)c2ccccc21,-9%,32µM*
O=C(Nc1nc(-c2ccccc2)cs1)C1c2ccccc2Oc2ccccc21,5%,20µM*
N[C@H](CO)Cc1cnc[nH]1,2%,-8%
COc1ccc(C(=O)N2c3ccccc3C=CC2C#N)cc1 (configuration not stated),-14%,-1%
COc1cc(NC(=O)CSc2nccc(C)n2)c(C)cc1[N+](=O)[O-],-5%,-3%
Oc1c(C(Nc2nc3ccccc3s2)c2ccco2)ccc2cccnc12 (configuration not stated),1%,7.9µM*
C#CCSc1nc(-c2cccs2)ccc1C#N,-8%,-7%
Cc1cccc(OCCCC(=O)Nc2ccc(S(N)(=O)=O)cc2)c1C,-4%,?
Cc1ccc2[nH]c3c(NCCCN4CCCC4=O)ncnc3c2c1,-24%,-24%
O=C1CC(N(CCc2ccccc2)C(=S)Nc2ccccc2)C(=O)N1c1ccccc1 (configuration not stated),-1%,-2%
COc1ccccc1CNc1ncncc1-c1ccc2c(c1)OCO2,2%,5%
